From PubChem BioAssay (NCI)
Compounds without any hit were thinned out: in the full panel of roughly 79,000, 15% have a hit. A number with no mark means an inactive call. Active and inactive are the calls of the source. No stated cut-off is given here; in the data, active means growth inhibition above about 70%; inactive means the rest.

Legend:
[1] = NCI Yeast Anticancer Drug Screen. Data for the rad50 strain (AID 155);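 further: 0% = growth of vehicle-only cultures of the same strain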; conditions: S. cerevisiae rad50 strain growth inhibition; at 50.0 µM; hits give high values
Method in brief: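 Genetically altered yeast (DNA repair pathway); compound treatment; growth inhibition vs vehicle ctrl.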

[2] = NCI Yeast Anticancer Drug Screen. Data for the mec2-1 strain (AID 157); conditions: S. cerevisiae mec2-1 strain, at 50.0 µM, hits give high values
Method in brief: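 Cells of the genetically defined mec2-1 yeast strain are incubated with test compound. Inhibition of growth is calculated against vehicle-treated controls.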

[3] = NCI Yeast Anticancer Drug Screen. Data for the sgs1 mgt1 strain (AID 161);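 further: 0% = growth of cultures given vehicle only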; conditions: S. cerevisiae sgs1 mgt1 strain, at 50.0 µM, hits give high values
Method in brief: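 Test agents were incubated with a DNA-repair-mutant yeast strain. Growth was then read and compared against vehicle-treated controls.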

[4] = NCI Yeast Anticancer Drug Screen. Data for the cln2 rad14 strain (AID 165);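 further: 0% = growth equal to vehicle treated cultures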; conditions: S. cerevisiae cln2 rad14 strain, at 50.0 µM, hits give high values
Method in brief: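 The screen exposed genetically defined yeast (cln2 rad14) to test compounds and scored growth inhibition relative to vehicle-treated controls.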

[5] = NCI Yeast Anticancer Drug Screen. Data for the bub3 strain (AID 167); conditions: S. cerevisiae bub3 mutant strain, at 50.0 µM, hits give high values
Method in brief: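 Yeast carrying a defined mutation is treated with each compound, and growth is compared with that of vehicle-exposed cells to give inhibition.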

[6] = NCI Yeast Anticancer Drug Screen. Data for the mlh1 rad18 strain (AID 175); conditions: S. cerevisiae mlh1 rad18 strain growth inhibition; at 50.0 µM; hits give high values
Method in brief: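 Compound-treated yeast growth, normalised to vehicle controls. Strain bears defined DNA repair mutations.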

SMILES | growth inhibition [1] | growth inhibition [2] | growth inhibition [3] | growth inhibition [4] | growth inhibition [5] | growth inhibition [6]
CC(=O)Oc1ccc2ccccc2c1CN(C(C)=O)c1ccc(C)cc1 | -7.45% | -22.7% | -10.1% | -19.4% | 1.7% | -28.4%
CCCC(/C(C)=N/NC(N)=O)C1CCCCC1 (configuration not stated) | 14.2% | 7.45% | -2.6% | 1% | -5.1% | 2%
N#CC(C(=O)C(N)=O)c1ccccc1Cl (configuration not stated) | -13.5% | -26.8% | -6.8% | -0.7% | -12.2% | -17.3%
CC1(C)CC(O)(Cc2ccccc2)C(O)c2ccccc21 (configuration not stated) | 45.5% | 32.1% | 31.6% | 54.5% | 26.1% | 74.2% (active)
CC1=NNC(=O)C2CCC(=O)N12 (configuration not stated) | 14.8% | 1% | 7.15% | 11.1% | 12.1% | 22.8%
CCOC12CC(OC(=O)N1)C(C)C1OC1(C)C(OC(=O)C(C)N(C)C(C)=O)CC(=O)N(C)c1cc(cc(OC)c1Cl)C/C(C)=C/C=CC2OC (configuration not stated) | -21.1% | -29.6% | -30.9% | -0.4% | -20.4% | -5.25%
CSc1cccc(N=C(C#N)C2=C(O)c3ccccc3C2=O)c1 | 21.1% | 1.85% | 9.65% | 38.6% | 21.5% | 24.4%
O=C1CN(c2ccccc2)CC(=O)N2C(c3ccccc3)CCCN12 (configuration not stated) | 22.3% | 1.65% | -6.05% | 26.2% | 24.4% | 3.35%
Cc1[nH]c(=O)[nH]c(=O)c1/C=C/C(=O)NC(CO)CS(=O)C(C)C (configuration not stated) | 83.2% (active) | 63.5% | 95.4% (active) | 64.7% | 79.7% (active) | 85.7% (active)
COCC(Cl)/C(N)=N\S(=O)(=O)c1ccc(Cl)cc1 (configuration not stated) | 5.8% | -17.4% | 15.2% | 14.8% | 26.2% | 4.95%
Cn1c2c(c3ccccc31)CCN=C2C1CCCOC1=O (configuration not stated) | -27.6% | -54.2% | -21.1% | -17.5% | -9.3% | -39.1%
O=C(c1ccccc1)C1C(c2ccccc2)SC(c2ccccc2)CC1(O)c1ccccc1 (configuration not stated) | 24.1% | 1.8% | 11.5% | 16.9% | -3.45% | 13.3%
O=c1/c(=c2\c(=O)c3cccc4cccc2c43)c2cccc3cccc1c32 | -10.2% | 24.9% | -0.4% | -34% | -9.05% | -18.1%
COC12OCCN(C)C1=CC(=O)C1=NNC(C)C12 (configuration not stated) | -37% | -1.6% | -8% | -27% | -11.8% | -36.5%
CC(C)=NNC(=O)c1n[nH]c(C)c1N=NN(C)C | 12.5% | -23.4% | 6.5% | -0.65% | -9.4% | 20.5%
Cc1ccc(NC(=O)N2CC2(C)C)cc1NC(=O)N1CC1(C)C | 0.2% | 0.55% | 2.8% | -1.6% | 1.2% | 4.9%
CC(=O)Nc1cc2c(cc1Br)Cc1cc(Br)ccc1-2 | -4.15% | -4.1% | -8.2% | -4.5% | 1.1% | -14.2%
Cc1cc(Br)cc2c1NC(=O)C(C)C2C (configuration not stated) | -2.95% | 12.7% | -24.6% | -8.95% | -3.35% | 1.1%
Oc1[nH]c2ccccc2c1N=Nc1nc(-c2ccccc2)cs1 | -40.6% | -52% | -46% | -0.9% | -30.4% | -18.8%

SMILES | growth inhibition [1] | growth inhibition [2] | growth inhibition [3] | growth inhibition [4] | growth inhibition [5] | growth inhibition [6]
O=C1OC(C2OC(=O)C(=O)C2C(=O)c2cccc([N+](=O)[O-])c2)C(C(=O)c2cccc([N+](=O)[O-])c2)C1=O (configuration not stated) | 0.5% | 40.9% | 13.3% | -33.6% | -36.5% | 29.6%
CCC(CC)NNC(CC)CC | -1.8% | -0.6% | -8.05% | 5.35% | -16.3% | -8.25%
Cc1cc(Cl)nc(/N=C(\N)Nc2ccc(Cl)c(Cl)c2)n1 | -1.95% | 5.45% | -1.05% | -11.7% | 6.1% | 7.6%
Cc1cc(C)c(NS(=O)(=O)c2ccc(Cl)cc2)cc1C | 94.5% (active) | 85.8% (active) | 92.2% (active) | 70% | 87.6% (active) | 90.5% (active)
N#C/C(=C\N1CCNC1=S)C(=O)c1ccc2ccccc2c1 | 23.1% | 1.75% | -1.7% | 0.55% | 14.7% | 11.6%
CCOC(=O)C(O)Cc1ccc(N)cc1 (configuration not stated) | 5.8% | 12.2% | 12.3% | 9.85% | 12.8% | 2.85%
O=C1Nc2ccccc2C12CCNC2Cc1ccccc1 (configuration not stated) | -17.2% | -12.2% | -11.8% | 19.8% | -8.55% | -21.4%
O=C1C=C(Nc2ccccc2C(=O)CC(=O)C(=O)Nc2cccc([N+](=O)[O-])c2)c2ccccc2C1=O | -15.2% | 12.3% | -7.2% | 12.3% | -15.5% | -7.1%
COC1/C=C\C=C(/C)C(=O)Nc2cc3nc4cccc(Br)c4oc-3c(c2=O)CC(C)CC(OC)C(O)C(C)/C=C(\C)C1OC(N)=O (configuration not stated) | 33.1% | 21.8% | 26.2% | 21.9% | 44.1% | 16.5%
COS(=O)(=O)Cc1ccccc1 | -21.6% | -15% | -16.8% | -19.2% | -12.3% | 8.45%
CCOC(=O)CC1(C)OCC(c2ccccc2)O1 (configuration not stated) | 8.8% | -0.55% | -3.6% | -15% | 9.35% | -3.1%
CCCC(CCC)C(=O)OCC(=O)c1ccc(-c2ccccc2)cc1 | -1.4% | -2.6% | 5% | -43.9% | 2.7% | -0.1%
Cc1ccc(/C=C/C(=N/Nc2ccccc2)C(C)CN(C)C)cc1 (configuration not stated) | -3.2% | -10.1% | -3.25% | -15.3% | -1.35% | -5%
O=C(CC1=NC2NN(c3ccccc3)C(=O)C2=C1CC(=O)C(c1ccccc1)c1ccccc1)C(c1ccccc1)c1ccccc1 (configuration not stated) | 51.9% | 17.9% | 27.8% | 32% | 10.8% | 48.5%
NC(N)=NC(Cc1ccccc1)C(=O)O (configuration not stated) | -8.15% | -10% | 1.3% | -26.6% | -12.4% | 0%
CCOC(=O)NC(Nc1ccc(F)cc1F)(C(F)(F)F)C(F)(F)F | 12.8% | -23.4% | -15.7% | 10.2% | -14.8% | 1.4%
Cc1c(N=Nc2cccc(Cl)c2)c(-c2ccccc2)nn1C(N)=S | 80.3% (active) | 45% | 96.8% (active) | 12.4% | 91.5% (active) | 92.5% (active)
CCC(CC)(CC#N)C1CCCCC1 | -0.8% | -0.35% | -0.6% | -13.8% | -3.15% | -8.2%
